The list is not random: actives were taken first. Their share in the collection is about 1.4%.
MenB inh: M. tuberculosis MenB inhibitors, primary screen, biochemical, absorbance | 1,4-dihydroxy-2-naphthoyl-CoA synthase (Mycobacterium tuberculosis (strain ATCC 25618 / … | MenB enzyme assay, absorbance read-out | inhibition, % (concentration not given with the values) | 100,000 compounds, 0.43% hits; in the data active = inhibition above about 21%, passing the limit was not always enough
Polio RdRp inh: poliovirus RdRp elongation inhibitors, primary screen, biochemical, fluorescence polarization, total intensity. % elongation, % (compound at 16.7 µg/mL). poliovirus polymerase elongation; stronger effect = lower value. Genome polyprotein (Poliovirus type 1 (strain Mahoney)), P03300. 150,000 compounds, 0.66% hits; in the data active = % elongation below about 90%
Target sequence (P03300 1749-2209 limits assumed): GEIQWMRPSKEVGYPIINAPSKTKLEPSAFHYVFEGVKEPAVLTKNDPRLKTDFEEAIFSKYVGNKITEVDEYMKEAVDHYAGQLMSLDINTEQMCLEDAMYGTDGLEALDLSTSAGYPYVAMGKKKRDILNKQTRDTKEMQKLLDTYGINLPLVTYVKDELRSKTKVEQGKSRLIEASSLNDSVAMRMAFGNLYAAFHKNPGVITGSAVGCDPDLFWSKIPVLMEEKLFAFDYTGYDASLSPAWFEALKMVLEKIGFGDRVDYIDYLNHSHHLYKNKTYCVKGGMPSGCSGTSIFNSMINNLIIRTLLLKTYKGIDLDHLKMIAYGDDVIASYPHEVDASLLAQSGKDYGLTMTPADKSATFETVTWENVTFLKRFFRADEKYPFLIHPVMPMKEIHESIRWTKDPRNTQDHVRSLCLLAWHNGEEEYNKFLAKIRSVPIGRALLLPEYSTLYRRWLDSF
Mtb MbtI inh: MbtI salicylate synthase inhibitors, primary screen, biochemical, fluorescence intensity | P9WFX0 | 100,000 compounds, 0.89% hits | inhibition, % (no concentration beside the values) | purified MbtI enzyme, fluorescence intensity read-out; in the data active = inhibition mostly above about 56%, no sharp cut-off; inactive = mostly below about 77%
The depositor's hits bear a star; . = no result shown.

SMILES	MenB inh	Polio RdRp inh	Mtb MbtI inh
Nc1cccc2c1C(=O)N(C(=O)c1ccc3c(c1)S(=O)(=O)N=C1CCCCCN13)C2=O	-31.7	58.0*	-1.3
COc1ccc(C2CC(=O)N3CN(C4CCCCC4)CSC3=C2C#N)cc1 (centres undefined)	.	75.0*	.
Cc1ccc(NC(=O)CN(C)Cn2nc(-c3ccco3)oc2=S)cc1	-14.1	96.0	15.7
O=C1C=CC(=O)N1c1cccc(Cl)c1	4.2	103.0	100.5*
C=CCNC(=O)c1cc(-c2ccc(OC)cc2)on1	-9.4	101.0	-10.7
O=C(CC(=O)NCC1CCCO1)NCC1CCCO1 (centres undefined)	.	100.0	-13.1
Nc1cccc2c1C(=O)N(C(=O)/C=C/c1cccc(F)c1)C2=O	-36.4	82.0*	12.1
Cc1cccc(C(=O)NCc2n[nH]c(=S)n2-c2ccccc2)c1	1.6	102.0	58.5*
CC(C)(C(=O)Nc1cccc(Cl)c1)S(=O)(=O)c1ccc(C(F)(F)F)cn1	-9.6	102.0	-3.8
CCCOc1ccc(S(=O)(=O)n2cc(Br)c(=O)[nH]c2=O)cc1	.	.	81.7*
NNC(=O)[C@H]1[C@@H]2C[C@@H]3c4[nH]c5ccccc5c4CCN3C[C@H]2CC[C@H]1O	9.3	103.0	25.3
CCN(CC)CCNC(=O)c1cc2c(=O)[nH]c3ccc(C)cc3c2s1	.	99.0	.
O=C(CSc1ccccn1)c1ccc(F)cc1	-10.3	99.0	86.0*
N#Cc1c(N(C(=O)/C=C/c2ccco2)C(=O)/C=C/c2ccco2)oc(-c2ccco2)c1-c1ccco1	-15.7	89.0*	4.4
CC1CCC(NC(=O)c2ccc(N3C(=O)CCC3=O)cc2)CC1 (centres undefined)	-28.4	102.0	2.6
COC(=O)c1ccccc1S(=O)(=O)N1CCC(C(=O)Nc2nnc(C)o2)CC1	-13.3	102.0	-10.4
COc1ccc(/C=c2\sc3ncnn3c2=O)cc1	-27.0	89.0*	-9.8
CC1Cc2ccccc2N1C(=O)CCS(=O)(=O)c1ccc2c(c1)n(C)c(=O)c(=O)n2C (centres undefined)	10.2	101.0	0.7
O=C(CN1CCN(S(=O)(=O)c2ccc(Cl)cc2)CC1)N(C1CCCCC1)C1CCS(=O)(=O)C1 (centres undefined)	-27.3	.	-3.5
O=C(/C=C/c1ccc(Br)o1)OCC(=O)c1c[nH]c2ccccc12	-5.1	106.0	7.8
CCc1cccc(NC(=O)c2ccc(CN3C(=O)C(C)=C(c4ccc(OC)cc4)S3(=O)=O)cc2)c1	.	8.0*	.
CCOC(=O)c1c(NC(=S)Nn2cnnc2)sc2c1CCCCCC2	-40.8	98.0	89.2*
S=C(NCC1CCCO1)NC1CC1 (centres undefined)	-5.6	101.0	-10.8
Cc1ccc(S(=O)(=O)n2nc(C)cc2C)cc1	6.8	104.0	5.3
S=c1cc(-c2ccccc2)ss1	-8.8	88.0*	94.3*
SMILES	MenB inh	Polio RdRp inh	Mtb MbtI inh
Cc1nc2cccnc2n1CCNC(=O)Nc1cccc2ccccc12	27.3*	101.0	39.0
C=CCN(C(=O)CSc1nnc(CC)n2c1cc1oc(C)cc12)c1ccccc1	45.4*	101.0	2.8
COc1ccc(-n2c(O)c(C=NCC(C)(C)N3CCOCC3)c3ccccc3c2=O)cc1OC	6.1	98.0	-36.4
O=C1C(N2CCCCC2)=C(n2nnc3ccccc32)C(=O)c2ccccc21	-18.8	103.0	-5.6
O=C(c1ccc2nccnc2c1)N1CCc2ccccc2C1	-29.6	104.0	0.9
Nc1nn2c([n+]1N)N=C(c1ccccc1)C2	5.8	105.0	15.6
CN1CCOC(=O)/C1=N\Nc1cc(Cl)ccc1Cl	2.5	109.0	11.9
O=C(CCc1n[nH]c(=S)[nH]c1=O)NCCc1ccc(Cl)cc1Cl	6.3	97.0	7.1
CCOC(=O)N1CCN(c2cc3cc(OC)ccc3oc2=O)CC1	-14.6	101.0	59.7
Nc1ccccc1S(=O)(=O)Nc1ccccc1	2.6	105.0	11.8
CCN1C(=O)C2C=CC=CC2NC1=S (centres undefined)	3.7	101.0	2.7
O=C(NN=C1C2CC3CC(C2)CC1C3)c1ccncc1	3.8	100.0	5.2
N#Cc1ccc(CSc2nc3ccccc3c(=O)[nH]2)cc1	-13.7	99.0	53.4*
CCn1c(=O)c2cc(C(=O)N(CCN(C)C)Cc3ccccc3)sc2c2ccccc21	.	87.0*	.
CC(=O)NC(C(=O)O)C1CCCC1 (centres undefined)	-18.8	101.0	10.2
CC1=NN(c2ccccc2)C(=O)C1C1C(=O)N(c2ccccc2)N=C1C (centres undefined)	-2.7	103.0	5.2
NCCN1C(=O)S/C(=C/c2ccccc2)C1=O	.	98.0	28.5
Cc1sc2nc(SCC(=O)c3ccc(O)c(O)c3)[nH]c(=O)c2c1C	-64.8	101.0	80.5
CCS(=O)(=O)n1nc(-c2ccco2)nc1SC	-14.5	96.0	82.3*
CCCCc1ccc(N2C(=O)C=CC2=O)cc1	.	101.0	97.6*
Cc1nc2c(C(=O)NCCN3CCOCC3)cnn2c(C)c1Cc1cccc(Cl)c1	-4.1	101.0	-9.8
CCCN(CCC)C(=O)C1C2C=CC(C2)C1C(=O)O (centres undefined)	.	.	-2.1

Screening data from PubChem.
